The source of these data is PubChem BioAssay (EPA / NIEHS).

Inconclusive results are not listed. Activity calls are given as the source filed them. The calls were made as follows: active = hit-call score of the fitted dose curve at least 0.9, where 1 is the maximum; inconclusive = response in the unintended direction; inactive = score below 0.9.

The target in test [1] is Cellular tumor antigen p53 (Homo sapiens) (UniProt P04637). The test is described as follows: TOX21_p53_BLA_p3_ratio: Tox21 HCT-116 p53 Agonism Beta-lactamase Assay, Ratio, Phase 3 (AID 2283596). The procedure, abridged:
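Cells were seeded at 4000/well, rested 5 h at 37C, then dosed with DMSO compound solutions (217-fold dilution) for 16 h. CCF4-AM substrate was loaded for 2 h at room temperature, and the 460/530 nm emission ratio was fitted for gain of signal versus DMSO.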

Test [2] has the same target. The test is described as follows: TOX21_p53_BLA_p4_ratio: Tox21 HCT-116 p53 Agonism Beta-lactamase Assay, Ratio, Phase 4 (AID 2283601). The method, boiled down: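 HCT116 cells carrying an inducible beta-lactamase reporter were plated at 4000 cells/well, rested 5 h, then exposed to compounds in DMSO (217-fold dilution) for 16 h at 37C. CCF4-AM substrate was loaded 2 h at room temperature; 460/530 nm emission ratio scored gain-of-signal versus DMSO.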

The nature of test [3]: Tanguay_ZF_120hpf_MORT_legacy: (Legacy) Oregon State University Tanguay Lab 120 Hour Post-fertilization zebrafish Assay for Mortality (AID 2283633). The method, boiled down:
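Brightfield scoring of embryo death (binary) at 24 and 120 hpf; static exposure 6–120 hpf, 28C, sealed and foil-covered. Pronase-dechorionated 5D wild-type larvae, single embryo per well. DMSO 0.64% v/v; trimethyltin chloride 5uM positive control.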

Test [4] is described as follows: Tanguay_ZF_120hpf_YSE_legacy: (Legacy) Oregon State University Tanguay Lab 120 Hour Post-fertilization zebrafish Assay for Yolk Sac Edema (AID 2283634).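 As to AC50: actives raise the incidence of yolk sac edema above the DMSO baseline.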 The procedure, abridged:
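Binary brightfield scoring of yolk sac edema at 120 hpf; DMSO baseline, gain-of-signal fitting. Dechorionated 5D larvae, one per well, static exposure 6–120 hpf, 28C, 0.64% DMSO. Dead embryos not scored.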

The nature of test [5]: Tanguay_ZF_120hpf_AXIS_legacy: (Legacy) Oregon State University Tanguay Lab 120 Hour Post-fertilization zebrafish Assay for Body Axis Malformation (AID 2283635).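 As to AC50: potency for an increased fraction of larvae scored with body axis malformation.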 The procedure, abridged: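 Embryos: 5D wild-type, pronase-dechorionated 4 hpf; static exposure 6–120 hpf, 28C, sealed, dark, 1 embryo/well, 0.64% DMSO. 120 hpf axis malformation scored present/absent; dead embryos excluded. Analysed as gain of signal vs DMSO.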

A short description of test [6]: Tanguay_ZF_120hpf_EYE_legacy: (Legacy) Oregon State University Tanguay Lab 120 Hour Post-fertilization zebrafish Assay for Eye Malformation (AID 2283636).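 Also: binary presence or absence of eye malformation scored by brightfield in 120 hpf larvae.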 The method, boiled down:
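Static waterborne exposure of dechorionated zebrafish embryos (strain Tropical 5D), 6 to 120 hpf, sealed plates at 28C, 0.64% DMSO vehicle. Eye malformation is scored as a binary endpoint, with gain of signal analysed relative to DMSO.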

The nature of test [7]: Tanguay_ZF_120hpf_SNOU_legacy: (Legacy) Oregon State University Tanguay Lab 120 Hour Post-fertilization zebrafish Assay for Snout Malformation (AID 2283637). The procedure, abridged:
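Dechorionated zebrafish, individually housed from 6 hpf in covered, sealed wells at 28C with 0.64% DMSO vehicle, were examined at 120 hpf for snout malformation. Responses were binary and analysed positive-direction relative to DMSO.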

Test [8] is described as follows: TOX21_p53_BLA_p4_viability: Viability Assessment in the Tox21 HCT-116 p53 Agonism Beta-lactamase Assay, Phase 4 (AID 2283597).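 Also: hits lower the luminescence signal meaning cytotoxicity.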 The procedure, abridged: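 ATP content by CellTiter-Glo luminescence, 30 min RT, read after the beta-lactamase ratio step. Cells: HCT116, 4000/well, compound added after 5 h, exposure 16 h at 37C. Signal loss = reduced viability.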
For test [9], the target named is Cellular tumor antigen p53 (Homo sapiens) (UniProt P04637). The test is described as follows: TOX21_p53_BLA_p5_ratio: Tox21 HCT-116 p53 Agonism Beta-lactamase Assay, Ratio, Phase 5 (AID 2283599). The method, boiled down: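 HCT-116 cells carrying a p53-inducible beta-lactamase reporter were seeded at 4000 cells/well and dosed after 5 h with compound in DMSO (217-fold dilution). After 16 h at 37C, CCF4-AM substrate was added for 2 h, and the 460/530 nm emission ratio was scored as gain-of-signal versus DMSO.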

Test [10] can be described thus: TOX21_p53_BLA_p5_viability: Viability Assessment in the Tox21 HCT-116 p53 Agonism Beta-lactamase Assay, Phase 5 (AID 2283600). The method, boiled down: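 ATP luminescence (CellTiter-Glo, 30 min, RT) served as the viability read-out, with loss of signal indicating cytotoxicity. Compounds in DMSO were pinned at a 217-fold dilution onto 4000 cells/well and incubated 16 h, 37C.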

Cellular tumor antigen p53 (Homo sapiens), sequence (P04637 whole entry, looked up): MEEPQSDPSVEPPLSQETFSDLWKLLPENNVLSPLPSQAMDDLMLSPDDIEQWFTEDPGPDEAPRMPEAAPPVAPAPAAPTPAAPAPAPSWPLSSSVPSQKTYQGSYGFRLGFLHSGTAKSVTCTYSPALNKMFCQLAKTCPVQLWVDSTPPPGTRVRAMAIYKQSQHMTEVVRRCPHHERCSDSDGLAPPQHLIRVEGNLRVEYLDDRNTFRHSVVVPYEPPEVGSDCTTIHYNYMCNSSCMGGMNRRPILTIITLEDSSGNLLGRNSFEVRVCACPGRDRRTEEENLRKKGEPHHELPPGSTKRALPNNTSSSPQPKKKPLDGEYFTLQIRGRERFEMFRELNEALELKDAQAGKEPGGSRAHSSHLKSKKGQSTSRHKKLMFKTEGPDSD

As for `CC(C)Nc1nc(Cl)nc(NC(C)C)n1`, the result in test [1], in test [2], in [3], in test [4], in test [5] and in test [6] was inactive. Also, the result in test [7] was inactive.

Turning to `CCCC(=NOCC)C1=C(O)CC(CC(C)SCC)CC1=O` (configuration not stated), the result in test [1], in [8], in [3], in test [4], in [5] and in [6] was inactive. Further, the call in test [7] was inactive.

For `COP(=O)(OC)O/C(C)=C/C(=O)N(C)C`, the result in test [9], in [2], in [3], in test [4], in [5] and in [6] was inactive. In test [7], the molecule was called inactive.

For the molecule `O=P(O)(O)CCCl`, the outcome in [1], in [9], in test [10], in test [2], in test [3] and in test [4] was inactive. Moreover, the molecule was classed as inactive in [5], in [6] and in test [7].

For `CS(=O)(=O)c1cc(C(F)(F)F)ccc1C(=O)c1cnoc1C1CC1`, the molecule was called inactive in [8], in test [10], in [3], in test [4], in test [5] and in test [6]. For the same molecule, in [7], the molecule was classed as inactive.

For `CCNP(=S)(OC)O/C(C)=C/C(=O)OC(C)C` (configuration not stated), the outcome in [1], in [8], in test [2], in test [3], in test [4] and in test [5] was inactive. The result in test [6] and in test [7] was inactive.

Regarding `CN/C(=N\[N+](=O)[O-])NCc1cnc(Cl)s1`, the outcome in [8], in [10], in [2], in test [3], in test [4] and in test [5] was inactive. For the same molecule, the molecule was classed as inactive in test [6] and in test [7].

In the case of `COc1cc(OC)nc(NC(=O)NS(=O)(=O)c2ncccc2OCC(F)(F)F)n1`, the outcome in test [1], in test [8], in test [9], in test [2], in test [3] and in test [4] was inactive. For the same molecule, the call in [5], in [6] and in [7] was inactive.

For `CCSC(=O)N1CCCCCC1`, the result in test [1], in test [9], in [10], in [3], in test [4] and in [5] was inactive. Further, the outcome in test [6] and in [7] was inactive.

For `Cc1cnc(C2=NC(C)(C(C)C)C(=O)N2)c(C(=O)O)c1` (configuration not stated), the molecule was classed as inactive in test [8], in test [10], in test [3], in test [4], in test [5] and in test [6]. Further, the result in test [7] was inactive.

Consider `CCOc1nc(F)cc2nc(S(=O)(=O)Nc3c(Cl)cccc3Cl)nn12`, for which the result in test [1], in test [8], in test [9], in test [2], in [3] and in [5] was inactive. Moreover, the outcome in test [7] was inactive.

Take `COC(=O)NC(=S)Nc1ccccc1NC(=S)NC(=O)OC`: the result in test [9], in test [10], in test [2], in test [3], in test [5] and in test [6] was inactive. Moreover, the AC50 in test [4] was 47.7 µM (active); in test [7], 50.3 µM (active).

For the molecule `CC1(C)CON(Cc2ccccc2Cl)C1=O`, the result in [1], in test [8], in test [9], in [3], in test [4] and in [6] was inactive. Further, the outcome in test [7] was inactive.

Consider `CCOP(=S)(OCC)Oc1nc(Cl)n(C(C)C)n1`, for which the result in test [1], in test [9], in test [2], in test [3], in test [6] and in test [7] was inactive. The AC50 was 37.4 µM (active) in test [4] and 14.4 µM (active) in [5].

For the molecule `CCN(CC)C(=O)C(C)Oc1cccc2ccccc12` (configuration not stated), the outcome in test [1], in test [8], in [9], in test [2], in test [3] and in test [5] was inactive. Further, the outcome in test [6] and in test [7] was inactive. In addition, the AC50 in [4] was 55 µM (active).

Take `CCCN(CC)CC1COC2(CCC(C(C)(C)C)CC2)O1` (configuration not stated): the outcome in [8], in test [10], in test [3], in [4], in test [5] and in [6] was inactive. Moreover, in test [7], the outcome was inactive.

As to `N#Cc1c(Cl)cccc1Cl`, the outcome in test [1], in [9], in [2], in test [3], in test [4] and in test [5] was inactive. Besides, the outcome in [6] and in test [7] was inactive.

Regarding `C=C(C)CN(CC)c1c([N+](=O)[O-])cc(C(F)(F)F)cc1[N+](=O)[O-]`, the outcome in test [1], in test [9], in test [3], in [4], in [5] and in [7] was inactive. In addition, the AC50 in test [2] is 0.000117 µM (active).

With `Cc1nc(N(C)C)nc(OC(=O)N(C)C)c1C`, the result in test [3], in test [4], in [5], in [6] and in test [7] was inactive.

In the case of `CC(C)=CC1C(C(=O)OCc2coc(Cc3ccccc3)c2)C1(C)C` (configuration not stated), the outcome in [3], in test [4], in [5], in test [6] and in [7] was inactive.

`COCc1cnc(C2=NC(C)(C(C)C)C(=O)N2)c(C(=O)O)c1` (configuration not stated): the outcome in [3], in test [4], in [6] and in test [7] was inactive.
